# Data taken from PubChem BioAssay.
# Activity calls are given as the source filed them. Unless noted, how the calls were made is not given here.
# Key:
# [1] = anti-His antibody binders, primary screen, artefact control for SMM control protein annotation, biochemical, small-molecule microarray, 635 nm fluorescence (AID 1128); conditions: anti-His Alexa647 antibody binding, higher = more signal;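 further: score merges feature fluorescence with signal-to-noise for each printed compound spot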
# [2] = system: Human papillomavirus type 1a E7 protein (residues 1-88); assay: HPV1a E7 small-molecule binders, primary screen, biochemical, small-molecule microarray, residues 1-88, 635 nm (AID 1129); conditions: small-molecule microarray binding, fluorescence 635 nm; higher = more signal
# [3] = molecular target: Focal adhesion kinase 1 (Homo sapiens) (UniProt Q05397); assay: small-molecule microarray binders of FAK, primary screen, biochemical, 635/667 nm fluorescence, BSA, DTT (AID 1130); conditions: PTK2 binding, 635 nm fluorescence, higher = more signal;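 further: composite of spot emission at 667 nm and signal to noise over triplicate slides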
# Focal adhesion kinase 1 (Homo sapiens), sequence (Q05397 whole entry, looked up): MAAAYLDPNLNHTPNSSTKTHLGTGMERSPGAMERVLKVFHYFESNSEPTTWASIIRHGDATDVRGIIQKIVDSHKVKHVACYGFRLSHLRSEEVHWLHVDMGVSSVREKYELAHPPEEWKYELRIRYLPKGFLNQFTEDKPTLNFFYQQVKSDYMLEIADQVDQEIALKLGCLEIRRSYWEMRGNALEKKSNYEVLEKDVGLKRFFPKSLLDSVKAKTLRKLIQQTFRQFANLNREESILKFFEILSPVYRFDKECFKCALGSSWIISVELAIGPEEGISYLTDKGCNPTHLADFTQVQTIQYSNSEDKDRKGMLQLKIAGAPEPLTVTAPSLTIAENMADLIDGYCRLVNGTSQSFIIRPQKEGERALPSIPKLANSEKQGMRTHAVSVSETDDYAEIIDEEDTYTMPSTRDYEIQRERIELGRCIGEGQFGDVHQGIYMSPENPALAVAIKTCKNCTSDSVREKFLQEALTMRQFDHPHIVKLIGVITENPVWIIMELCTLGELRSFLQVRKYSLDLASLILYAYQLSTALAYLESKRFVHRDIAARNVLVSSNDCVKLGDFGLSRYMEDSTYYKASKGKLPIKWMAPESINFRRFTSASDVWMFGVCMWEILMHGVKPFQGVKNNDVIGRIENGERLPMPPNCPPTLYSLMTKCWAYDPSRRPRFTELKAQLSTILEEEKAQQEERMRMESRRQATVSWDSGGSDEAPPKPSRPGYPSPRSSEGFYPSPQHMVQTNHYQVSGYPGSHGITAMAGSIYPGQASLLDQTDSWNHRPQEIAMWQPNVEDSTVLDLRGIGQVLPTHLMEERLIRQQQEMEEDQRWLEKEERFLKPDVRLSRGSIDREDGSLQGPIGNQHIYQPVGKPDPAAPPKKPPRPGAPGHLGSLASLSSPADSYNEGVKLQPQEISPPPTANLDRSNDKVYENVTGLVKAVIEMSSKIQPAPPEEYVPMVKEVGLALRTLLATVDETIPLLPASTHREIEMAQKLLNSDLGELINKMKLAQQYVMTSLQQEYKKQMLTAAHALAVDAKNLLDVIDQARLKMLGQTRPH
# [4] = system: Fibrinogen (Alexa647-labelled); assay: fibrinogen binders on compound microarrays, profiling panel, artefact control for SMM control-protein annotation, biochemical, small-molecule microarray, 635/667 nm fluorescence (AID 1131); conditions: fibrinogen-A647 binding fluorescence, higher = more signal;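 further: z-score merges 667 nm fluorescence with per-spot signal-to-noise over triplicate slides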
# [5] = molecular target: Follistatin (Homo sapiens) (UniProt P19883); assay: follistatin binders on small-molecule microarrays, primary screen, biochemical, small-molecule microarray, 635/667 nm fluorescence (AID 1132); conditions: FST binding, 635 nm fluorescence, higher = more signal
# Follistatin (Homo sapiens), sequence (P19883 whole entry, looked up): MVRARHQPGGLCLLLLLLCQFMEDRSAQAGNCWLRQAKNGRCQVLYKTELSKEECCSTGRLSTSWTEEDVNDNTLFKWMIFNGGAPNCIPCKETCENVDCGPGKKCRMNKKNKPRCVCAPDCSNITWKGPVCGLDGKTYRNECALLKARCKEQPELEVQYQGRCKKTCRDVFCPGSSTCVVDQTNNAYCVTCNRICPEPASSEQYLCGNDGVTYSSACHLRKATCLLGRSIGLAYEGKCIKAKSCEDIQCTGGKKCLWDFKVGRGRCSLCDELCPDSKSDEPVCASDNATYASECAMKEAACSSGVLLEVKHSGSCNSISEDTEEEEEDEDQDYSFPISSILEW
# [6] = molecular target: Fibroblast growth factor 2 (Homo sapiens) (UniProt P09038); assay: FGF2 binders on small-molecule microarrays, primary screen, biochemical, small-molecule microarray, 635/667 nm fluorescence (AID 1133); conditions: small-molecule microarray binding, FGF2, fluorescence 635/667; higher = more signal
# Fibroblast growth factor 2 (Homo sapiens), sequence (P09038 whole entry, looked up): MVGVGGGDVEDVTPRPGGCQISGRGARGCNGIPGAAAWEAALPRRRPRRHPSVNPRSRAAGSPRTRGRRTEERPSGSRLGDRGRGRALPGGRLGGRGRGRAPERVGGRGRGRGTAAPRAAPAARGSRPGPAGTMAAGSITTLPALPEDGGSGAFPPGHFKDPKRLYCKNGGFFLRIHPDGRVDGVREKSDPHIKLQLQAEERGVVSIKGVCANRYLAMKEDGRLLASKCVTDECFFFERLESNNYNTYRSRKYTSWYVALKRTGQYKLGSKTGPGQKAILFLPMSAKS
# [7] = mitochondrial membrane potential change in A549 cells, profiling panel, cell-based, JC-1 fluorescence, basal, 24 h, 100 nL (AID 1138); conditions: higher = more signal;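 further: A549 lung adenocarcinoma cells under basal conditions with no added stimulus; test concentration not given here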
# Lefty1 = Lefty1 binders on small-molecule microarrays, primary screen, biochemical, small-molecule microarray, 635/667 nm fluorescence (AID 1139); conditions: small-molecule microarray binding, fluorescence 635/667; higher = more signal
# [8] = system: wheat germ agglutinin (Triticum aestivum), Alexa647-labelled; assay: wheat germ agglutinin binders on compound microarrays, profiling panel, artefact control for SMM control-protein annotation, biochemical, small-molecule microarray, 635/667 nm fluorescence (AID 1140); conditions: WGA-A647 binding, 635 nm fluorescence, higher = more signal;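 further: score merges 667 nm feature emission with signal to noise over triplicate slides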
# [9] = molecular target: Luciferin 4-monooxygenase (Photinus pyralis) (UniProt P08659); assay: firefly luciferase enzyme inhibitors, primary screen, biochemical, luminescence, purified enzyme, 2006 set (AID 1141); conditions: SteadyGlo luminescence, 30 min, higher = more signal, called active from +8 up or from −8 down;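 further: cell-free assay with purified firefly luciferase at 100 ng per well in PBS; test concentration not given here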
# Luciferin 4-monooxygenase (Photinus pyralis), sequence (P08659 whole entry, looked up): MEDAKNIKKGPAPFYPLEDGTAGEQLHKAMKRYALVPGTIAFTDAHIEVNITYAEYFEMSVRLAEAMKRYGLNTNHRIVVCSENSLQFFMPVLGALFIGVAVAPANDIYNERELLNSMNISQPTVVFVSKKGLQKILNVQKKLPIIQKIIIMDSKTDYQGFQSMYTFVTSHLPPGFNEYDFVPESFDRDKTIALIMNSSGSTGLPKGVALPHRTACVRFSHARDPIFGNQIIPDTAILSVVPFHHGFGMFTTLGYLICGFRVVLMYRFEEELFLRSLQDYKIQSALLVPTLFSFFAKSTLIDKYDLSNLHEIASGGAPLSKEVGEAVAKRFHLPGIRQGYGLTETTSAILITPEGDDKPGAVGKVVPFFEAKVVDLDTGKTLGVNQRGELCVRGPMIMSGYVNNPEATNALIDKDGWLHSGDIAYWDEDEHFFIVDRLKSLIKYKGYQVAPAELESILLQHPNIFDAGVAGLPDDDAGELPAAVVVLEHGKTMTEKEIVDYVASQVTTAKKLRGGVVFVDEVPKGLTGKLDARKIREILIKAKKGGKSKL
# [10] = system: Wnt5a (protein binding on small-molecule microarray); assay: Wnt5a binders on small-molecule microarray, primary screen, biophysical, 635/667 nm fluorescence (AID 1142); conditions: 635 nm fluorescence, higher = more signal;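 further: fluorescence read at 667 nm with signal to noise per printed feature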
# [11] = cell viability in Huh7 cells, primary screen, cytotoxicity control for HCV replication inhibitor project, CellTiter-Glo luminescence, basal, 48 h (AID 1143); conditions: Huh7 HCV replicon, higher = more signal, called active from +8 up or from −8 down;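 further: Huh7 hepatoma cells carrying a hepatitis C replication reporter with no stimulus; test concentration not given here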
# [12] = P. aeruginosa biofilm formation inhibitors, primary screen, PAO1 strain, BacTiter-Glo luminescence, LB-PBS (AID 1144); conditions: 12 h, higher = more signal
# [13] = CREB reporter modulators without forskolin, primary screen, cell-based, PC12, CRE-LacZ reporter, unstimulated (AID 1145); conditions: no forskolin, luminescence, 4.5 h, higher = more signal, called active from +8 up or from −8 down
# [14] = CREB reporter modulators under forskolin, primary screen, cell-based, PC12, CRE-LacZ reporter, forskolin-stimulated (AID 1146); conditions: luminescence, 4.5 h, higher = more signal, called active from +8 up or from −8 down;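 further: PC12 cells with 6xCRE LacZ reporter stimulated by forskolin 10 µM; beta-galactosidase reporter signal reflecting CREB driven transcription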
# [15] = molecular target: Streptavidin (Streptomyces avidinii) (UniProt P22629); assay: streptavidin binders on small-molecule microarray, primary screen, artefact control for SMM compound annotation, biophysical, 635/667 nm fluorescence (AID 1147); conditions: streptavidin binding, higher = more signal;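 further: signal reflects streptavidin binding to arrayed compounds as a control protein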
# Streptavidin (Streptomyces avidinii), sequence (P22629 whole entry, looked up): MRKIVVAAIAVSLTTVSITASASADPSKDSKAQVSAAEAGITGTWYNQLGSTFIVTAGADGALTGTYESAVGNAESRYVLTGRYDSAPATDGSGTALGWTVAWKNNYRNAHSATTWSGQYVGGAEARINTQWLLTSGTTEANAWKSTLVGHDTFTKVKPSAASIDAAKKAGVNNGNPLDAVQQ
# [16] = small-molecule binders of probe aInhba, primary screen, biochemical, small-molecule microarray, 635/667 nm fluorescence (AID 1148); conditions: higher = more signal;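 further: score merges 667nm spot fluorescence with signal-to-noise for antibody binding to printed compounds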
# Torsin-1A (Homo sapiens) [17] = molecular target: Torsin-1A (Homo sapiens) (UniProt O14656); assay: torsin A binders from cell lysate, primary screen, small-molecule microarray, wild-type, 635/667 nm (AID 1149); conditions: COS7 hTOR1A-WT lysate, 635 nm fluorescence, higher = more signal
# Torsin-1A (Homo sapiens), sequence (O14656 whole entry, looked up): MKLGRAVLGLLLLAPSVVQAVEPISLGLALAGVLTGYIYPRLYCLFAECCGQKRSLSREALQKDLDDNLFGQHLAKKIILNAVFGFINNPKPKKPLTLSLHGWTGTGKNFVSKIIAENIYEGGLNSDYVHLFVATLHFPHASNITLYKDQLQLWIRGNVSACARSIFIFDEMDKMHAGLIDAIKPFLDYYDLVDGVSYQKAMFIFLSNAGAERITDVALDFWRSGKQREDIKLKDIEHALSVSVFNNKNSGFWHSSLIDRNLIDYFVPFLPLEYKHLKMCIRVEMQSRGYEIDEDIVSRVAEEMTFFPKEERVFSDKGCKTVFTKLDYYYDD
# Torsin-1A (Homo sapiens) [18] = molecular target: Torsin-1A (Homo sapiens) (UniProt O14656); assay: small-molecule binders of mutant TOR1A in lysate, primary screen, cell lysate, small-molecule microarray, COS7 lysate, 635/667 nm fluorescence (AID 1150); conditions: COS7 hTOR1A mutant lysate, 635 nm fluorescence, higher = more signal;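 further: score pools 667 nm emission and signal to noise measuring lysate protein binding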
# [19] = system: Sonic hedgehog protein (Shh); assay: small-molecule binders of Shh protein, primary screen, biochemical, small-molecule microarray, 635/667 nm fluorescence (AID 1151); conditions: small-molecule microarray binding, 635 nm fluorescence; higher = more signal;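 further: Shh protein binding to compounds spotted on small-molecule microarray slides; score combines spot fluorescence intensity with signal-to-noise across triplicate slides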
SMILES,composite z-score [1],composite z-score [2],composite z-score [3],composite z-score [4],composite z-score [5],composite z-score [6],z-score [7],composite z-score (Lefty1),composite z-score [8],z-score [9],composite z-score [10],z-score [11],z-score [12],z-score [13],z-score [14],composite z-score [15],composite z-score [16],composite z-score (Torsin-1A (Homo sapiens) [17]),composite z-score (Torsin-1A (Homo sapiens) [18]),composite z-score [19]
CCCCN1CC=CC23O[C@@H]4C=CCOC(=O)[C@@H]4[C@H]2C(=O)N(C(CO)C(C)C)[C@@H]3C1=O (stereo not given in full),-1.13,-0.663,-0.813,-0.328,0.389,0.126,0.406,-0.12,-0.708,-0.606 (inactive),-0.0661,0.233 (inactive),0.946 (inactive),0.463 (inactive),0.547 (inactive),-0.507,-0.34,-0.241,-0.436,0.605
CN(C)CCCNC(=O)[C@@]1(Cc2ccccc2I)c2ccccc2C(=O)N(Cc2ccccc2)[C@H]1c1ccc(CO)cc1,1.88,1.26,0.658,0.512,1.28,1.58,0.893,0.239,-0.0325,0.936 (inactive),0.652,-5.58 (inactive),0.113 (inactive),0.351 (inactive),2.56 (inactive),-0.203,-0.471,0.0857,0.325,1.41
C=C(CCCC)C(=O)CC[C@H](OC(=O)c1cccnc1)c1ccc(CO)o1,3.27,1.2,-0.188,0.664,1.18,1.27,-0.555,1.65,0.791,-1.33 (inactive),0.239,0.0536 (inactive),-0.159 (inactive),-0.117 (inactive),0.484 (inactive),0.14,0.212,0.835,0.576,1.6
C=CCOC(=O)[C@H]1[C@@H]2C(=O)O[C@@H](c3ccccc3)[C@@H](c3ccccc3)N2[C@@H](c2ccc(OCCOC(=O)[C@@H]3C[C@@H]4C(=O)N[C@@H](CC(C)C)C(=O)N4[C@@H]3c3ccc(O)cc3)cc2)[C@]12C(=O)Nc1ccc(I)cc12,0.785,0.935,0.443,0.761,1.08,1.89,-0.946,0.677,0.902,-2.13 (inactive),0.15,-0.901 (inactive),-1.3 (inactive),0.281 (inactive),0.318 (inactive),0.149,-0.0791,0.637,1.22,1.91
COC(=O)[C@@]1(Cc2ccccc2)[C@@H]2[C@@H](CC(=O)[C@H]2CC(=O)C(=O)N(C)C)CN1C(=O)c1ccccc1,1.33,0.577,0.434,0.601,-0.155,-0.112,1.19,-0.575,0.0553,0.558 (inactive),-0.087,-0.0162 (inactive),-0.621 (inactive),0.201 (inactive),0.983 (inactive),0.315,-0.0963,-0.115,0.417,-0.829
COc1ccc(CCNC(=O)[C@@]2(Sc3ccc(C)cc3)CC(=O)N(C(C)C)[C@@H]2c2ccc(CO)cc2)cc1,0.8,-0.594,-0.13,-1.3,-0.616,-1.26,0.339,-0.919,-0.29,-0.424 (inactive),-1.02,-0.583 (inactive),0.305 (inactive),1.56 (inactive),-0.519 (inactive),-0.621,-0.137,0.939,0.122,-1.6
CCN(CC)c1ccc(N2CC=CC34O[C@@H]5C=CCOC(=O)[C@@H]5[C@H]3C(=O)N(CCCO)[C@@H]4C2=O)cc1 (stereo not given in full),1.53,-1.05,-0.0534,-0.973,-0.658,-0.576,-0.125,-0.923,-0.245,-0.803 (inactive),-0.121,-2.34 (inactive),-0.527 (inactive),-0.228 (inactive),-0.905 (inactive),-1.39,-0.128,0.0507,2.46,-0.0981
C=C(CC1([C@@H](NP(=O)(c2ccccc2)c2ccccc2)[C@H]2C[C@@H]2CCN(C(=O)OCC)S(=O)(=O)c2ccc(C)cc2)CC1)c1ccccc1,1.74,1.22,1.15,0.781,0.712,-0.804,0.782,-0.162,0.593,2.49 (inactive),0.302,-3.37 (inactive),0.83 (inactive),-0.196 (inactive),0.108 (inactive),1.27,0.199,-0.423,0.0999,-1.18
C=C(COC)/C(=C/C[C@H](OC(=O)c1ccncc1)c1ccc(OCCO)cc1)c1cc(C(=O)OC)ccc1OC,1.14,1.18,0.918,0.763,1.38,0.329,-0.408,1.58,0.622,-0.265 (inactive),0.457,-3.86 (inactive),-0.999 (inactive),5.8 (inactive),0.946 (inactive),0.616,-0.0087,0.229,0.132,1.94
COc1ccc(CCNC(=O)[C@@]2(C)c3ccccc3C(=O)N(Cc3cc(C(F)(F)F)cc(C(F)(F)F)c3)[C@H]2c2ccc(CO)cc2)cc1,0.202,1.07,0.431,-0.0796,1.19,0.491,0.502,0.0292,0.367,-0.868 (inactive),0.024,-5.45 (inactive),0.603 (inactive),1.18 (inactive),-0.896 (inactive),-0.404,-0.102,0.602,1.52,0.198
